Potency and affinity values are given separately. Square brackets hold non-standard residues; d marks the D form. Peptide text beside a SMILES is read from it. pGlu = O=C1CC[C@@H](C(=O)O)N1; Thz = O=C(O)[C@@H]1CSCN1
The compounds below were run on Cryptococcus neoformans. Settings: Concentration 20 uM; ASSAY_TEST Inhibition of Fungal Growth; detection method Resazurin; Absorption (OD600-OD570); plate type 384well; NBS; CORNING #3640.

SMILES	Inhibition
CCC(=O)O[C@]1(C(=O)CCl)[C@@H](C)C[C@H]2[C@@H]3CCC4=CC(=O)C=C[C@]4(C)[C@@]3(F)[C@@H](O)C[C@@]21C [CLOBETASOL PROPIONATE]	4.34%
O=C1CC[C@@H](C(=O)N2CSC[C@H]2C(=O)O)N1 [PIDOTIMOD] ([pGlu]-[Thz]-OH)	-3.45%
CCN(CC)CCOC(=O)c1ccc(N)cc1.Cl [PROCAINE HYDROCHLORIDE]	-2.16%
Cc1nc(=O)c2cc(CN(C)c3ccc(C(=O)N[C@@H](CCC(=O)O)C(=O)O)s3)ccc2[nH]1 [RALTITREXED]	-0.58%
Cc1ccc(C)c(OCCCC(C)(C)C(=O)O)c1 [GEMFIBROZIL]	-1.55%
CC1(C)O[C@@H]2C[C@H]3[C@@H]4C[C@H](F)C5=CC(=O)C=C[C@]5(C)[C@H]4[C@@H](O)C[C@]3(C)[C@]2(C(=O)CO)O1 [FLUNISOLIDE]	-6.19%
Cc1cccc(C)c1NC(=O)C(C)N (stereo not drawn) [TOCAINIDE]	0.27%
O=C1c2c(O)cc(O)cc2O[C@H](c2ccc(O)c(O)c2)[C@@H]1O	-8.67%
OCc1cc(C(O)CNCCCCCCOCCCCc2ccccc2)ccc1O (stereo not drawn) [SALMETEROL]	-8.37%
O=C([O-])c1cc(=O)c2c(OCC(O)COc3cccc4oc(C(=O)[O-])cc(=O)c34)cccc2o1.[Na+].[Na+] [CROMOLYN SODIUM]	0.69%
Nc1ccn([C@@H]2CS[C@H](CO)O2)c(=O)n1 [LAMIVUDINE]	-7.82%
Cl.O=C1c2c(O)ccc(O)c2C(=O)c2c(NCCNCCO)ccc(NCCNCCO)c21	21.29%
C#C[C@]1(O)CC[C@H]2[C@@H]3CCC4=CC(=O)CC[C@@H]4[C@H]3CC[C@@]21CC [LEVONORGESTREL]	2.67%
Cl.O.c1cnc(N2CCN(Cc3ccc4c(c3)OCO4)CC2)nc1	-7.46%
Cn1nnc2c(C(N)=O)ncn2c1=O [TEMOZOLOMIDE]	-1.17%
Cl.NC12CC3CC(CC(C3)C1)C2 [AMANTADINE HYDROCHLORIDE]	-3.67%
CCCCC(=O)OC1(C(=O)CO)CCC2C3CCC4=CC(=O)CCC4(C)C3C(O)CC21C (stereo not drawn)	-1.86%
CC1CC2C3CCC4=CC(=O)C=CC4(C)[C@@]3(Cl)C(O)CC2(C)C1(O)C(=O)CO (stereo partly drawn)	-2.46%
CC(=O)O[C@H]1C[C@@H]2CC[C@@H]3[C@H](CC[C@@]4(C)[C@H]3C[C@H]([N+]3(C)CCCCC3)[C@@H]4OC(C)=O)[C@@]2(C)C[C@@H]1N1CCCCC1.[Br-] [VECURONIUM BROMIDE]	2.54%

SMILES	Inhibition
CN(C)CCC(c1ccc(Cl)cc1)c1ccccn1.O=C(O)/C=C\C(=O)O (stereo not drawn) [CHLORPHENIRAMINE MALEATE]	0.1%
CC(=CCC1=C(C)C(=O)c2ccccc2C1=O)CCCC(C)CCCC(C)CCCC(C)C (stereo not drawn)	1.23%
CCC(C)(C)C(=O)O[C@H]1C[C@@H](C)C=C2C=C[C@H](C)[C@H](CC[C@@H]3C[C@@H](O)CC(=O)O3)[C@H]21 [SIMVASTATIN]	3.41%
COc1cc(C)nc(-n2nc(C)cc2OC)n1 [EPIRIZOLE]	1.6%
Cl.NC[C@H]1CC[C@H](C(=O)Oc2ccc(CCC(=O)O)cc2)CC1 [CETRAXATE HYDROCHLORIDE]	-5.7%
C#C[C@]1(O)CC[C@H]2[C@@H]3[C@H](C)CC4=C(CCC(=O)C4)[C@H]3CC[C@@]21C [TIBOLONE]	-2.16%
CC(=O)OCC(CCn1cnc2cnc(N)nc21)COC(C)=O [FAMCICLOVIR]	-0.79%
CC(Cc1ccccc1)(NC(=O)CN)c1ccccc1.Cl (stereo not drawn) [REMACEMIDE HYDROCHLORIDE]	-7.79%
CCC1(c2ccccc2)C(=O)NCNC1=O [PRIMIDONE]	0.81%
CC(C)(C#N)c1cc(Cn2cncn2)cc(C(C)(C)C#N)c1 [ANASTROZOLE]	-3.6%
C[C@@H]1O[C@@H](OC[C@H]2O[C@@H](Oc3c(-c4ccc(O)c(O)c4)oc4cc(O)cc(O)c4c3=O)[C@H](O)[C@@H](O)[C@@H]2O)[C@H](O)[C@H](O)[C@H]1O [RUTIN]	-5.7%
CC[C@]1(O)C[C@@H]2CN(CCc3c([nH]c4ccccc34)[C@@](C(=O)OC)(c3cc4c(cc3OC)N(C=O)[C@H]3[C@@](O)(C(=O)OC)[C@H](OC(C)=O)[C@]5(CC)C=CCN6CC[C@]43[C@@H]65)C2)C1.O=S(=O)(O)O	-7.42%
CC1=C(CC(=O)O)c2cc(F)ccc2/C1=C\c1ccc([S+](C)[O-])cc1 (stereo not drawn)	-1.21%
CC1=C(C(=O)O)N2C(=O)[C@@H](NC(=O)[C@H](N)c3ccccc3)[C@H]2SC1.O [CEPHALEXIN]	4.2%
Cn1ccnc1S [METHIMAZOLE]	0.77%
Sc1ncnc2nc[nH]c12 [MERCAPTOPURINE ANHYDROUS]	-0.87%
O=C1C(c2c(O)[nH]c3ccccc23)=Nc2ccccc21	-4.77%
NC(=O)c1cccnc1 [NIACINAMIDE]	-0.49%
Nc1nc(N)c2nc(-c3ccccc3)c(N)nc2n1	1.8%
